According to PubChem BioAssay AID1030 (National Center for Advancing Translational Sciences (NCATS), 2008):
Screen size: about 220,000 compounds; about 16,000 (7.3%) were called active. Another 25% or so got no clear call; they are omitted. This is one part of a sample in which actives are shown more often than they occur. Calls follow the shape of the dose curve; as a rule, active = well fitted inhibition curve with a large enough effect (not every such curve was filed as active); inconclusive = small, poorly fitted or top-dose-only effect, or another doubt; inactive = no such curve, though single readings can be large or run the other way.

Target: Aldehyde dehydrogenase 1A1 (Homo sapiens) (UniProt P00352)
Sequence (P00352 whole entry, looked up): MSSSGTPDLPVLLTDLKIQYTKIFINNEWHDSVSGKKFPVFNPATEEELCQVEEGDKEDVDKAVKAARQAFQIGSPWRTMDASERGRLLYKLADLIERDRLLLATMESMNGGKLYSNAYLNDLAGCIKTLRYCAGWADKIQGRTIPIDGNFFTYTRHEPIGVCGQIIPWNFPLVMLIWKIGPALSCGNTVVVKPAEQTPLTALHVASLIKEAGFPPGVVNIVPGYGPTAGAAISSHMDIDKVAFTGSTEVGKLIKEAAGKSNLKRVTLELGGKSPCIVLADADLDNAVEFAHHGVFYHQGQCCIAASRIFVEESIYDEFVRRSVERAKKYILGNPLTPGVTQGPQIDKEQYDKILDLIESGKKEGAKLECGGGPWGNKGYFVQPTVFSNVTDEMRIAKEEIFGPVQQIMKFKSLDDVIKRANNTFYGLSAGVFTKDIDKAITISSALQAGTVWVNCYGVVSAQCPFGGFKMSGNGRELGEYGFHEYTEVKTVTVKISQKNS
Assay: qHTS Assay for Inhibitors of Aldehyde Dehydrogenase 1 (ALDH1A1);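 as to activity, negative = inhibition: plate controls were no enzyme wells and a reference inhibitor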
Settings: Purified ALDH1A1, NADH fluorescence, propionaldehyde substrate; series mostly up to 75.3 µM
Potency is read from the fitted curve at half-maximal effect.

Potency, active:
O=C(NCCc1ccco1)c1nn(Cc2ccccc2)c(=O)c2ccccc12 17.8 µM, CC(=O)C1=C(O)C(=O)N(c2cccnc2)C1c1ccc([N+](=O)[O-])cc1 (configuration not stated) 20 µM, O=C(NCc1ccccc1)C1=C[C@@H](C2CCCCC2)C[C@@H](OCc2ccc(CO)cc2)O1 12.6 µM, OC(COCCC12CC3CC(CC(C3)C1)C2)CN1CCCCC1 (configuration not stated) 20 µM, COc1ccc(C(C[N+](=O)[O-])n2nc(C)cc2C)cc1 (configuration not stated) 10 µM, COC(=O)CN1C(=O)N/C(=C/c2ccc(OC)c(C)c2OC)C1=O 6.31 µM, O=C(CSc1ncn[nH]1)Nc1nc(-c2cccc([N+](=O)[O-])c2)cs1 17.8 µM, N#C/C(=C/c1cccc([N+](=O)[O-])c1)c1nnc2n1CCCCC2 20 µM, CCC1=C/C(=C\c2ccc3c(c2)OCO3)C(=O)S1 28.2 µM, Cc1ccc(/C=C/C(=O)Nc2cc(S(=O)(=O)N3CCCCCC3)ccc2OCC(F)(F)F)o1 28.2 µM

Potency, inactive:
COc1ccc(NC(=O)COC(=O)CNC(=O)C2CCCCC2)cc1, Nc1nc(SCC(=O)N2CCN(S(=O)(=O)c3ccc(Cl)cc3)CC2)n[nH]1, CNc1[nH]ncc1[N+](=O)[O-], Cc1ccccc1CSCC(=O)NC(=O)NC(C)(C)C, C/C(N)=C(/C#N)C(=O)COC(=O)CNS(=O)(=O)c1ccc(C)cc1, COc1ccc(/C=N/NC(=O)Cn2cc(C(F)(F)F)ccc2=O)cc1, Cc1cc(NC(=O)CSc2nc3cc(Cl)ccc3c(=O)n2Cc2ccco2)no1, COc1ccc(NS(=O)(=O)c2ccc(NC(=S)NC(=O)/C=C/c3ccc(C)cc3)cc2)nn1, CC1(C)CC(=O)C(C2c3ccccc3S(=O)(=O)c3ccccc32)C(=O)C1, CNc1ccc([N+](=O)[O-])cc1C(=O)O, COc1cccc(-n2c(=S)[nH]c3c(oc4ccccc43)c2=O)c1, CCOc1ccc(/C=N/Nc2nncc(-c3ccccc3)n2)cc1OC, N#Cc1ccc(CSc2nnc3ccccn23)cc1, CC1=C(C)CC(C(=O)NC(C)CCc2ccccc2)C(C(=O)O)C1 (configuration not stated), CCOC(=O)C1(Cc2ccc(Cl)cc2)CCN(C(=O)C2=NNC(=O)CC2)CC1, C/C(=N\N)c1c(-c2ccccc2)c2cc(Br)ccc2[nH]c1=O, C/C(=N\Nc1nc(Nc2ccccc2)nc(N2CCOCC2)n1)c1cccs1, Cn1ccc(NC(=O)Nc2ccc(Cl)cc2)n1, CC1(C)C(=O)Nc2ccccc2N1C(=O)COC(=O)Cn1cnc2ccccc2c1=O, COc1cccc(NC(=S)N(CCc2c(C)[nH]c3ccccc23)Cc2ccco2)c1, O=C(Nc1cccc2cccnc12)c1cccc(N2C(=O)CCC2=O)c1, CC(=O)N1CCc2cc(S(=O)(=O)Nc3ccccc3N3CCN(C)CC3)ccc21, COc1ccc(CC(=O)NCc2nnc(SCC(=O)Nc3ncc(C)s3)n2C)cc1, COc1ccc(OCC(=O)NNC(=O)c2cccc(C)c2)cc1, COC(=O)C(C(=O)Nc1cccc(Cl)c1C)C1CCCC1 (configuration not stated), CCc1nc2ccccc2c(C(=O)OC2CCCCC2=O)c1C (configuration not stated), Cc1ccc(O)c(NC(=S)NC(=O)COc2ccc(Br)cc2)c1, CCc1nnc(NC(=O)CSc2nnnn2-c2cccc(C(C)=O)c2)s1, CC1CN(Cc2nc3c(c(=O)n(C)c(=O)n3C)n2Cc2cccc(Cl)c2)CC(C)O1 (configuration not stated), COC(=O)/C(NC(C)=O)=C(\C)c1ccc(Cl)cc1, COc1ccc(C(=O)Nc2cccc(S(C)(=O)=O)c2)cc1, Cc1cccc(C)c1Nc1nnc(SCC(=O)Nc2sccc2C#N)s1, COCCCNC(=S)NNC(=O)C(O)(c1ccccc1)c1ccccc1, CCN(CC)C(=O)CSc1nc2ccccc2o1, CCOC(=O)CCCN1CC(O)=C(c2nc3ccccc3s2)C1=N, NC(=O)COC(=O)c1cc(S(=O)(=O)N2CCN(c3ccccc3)CC2)ccc1Cl, O=C(/C=C/c1cn(-c2ccccc2)nc1-c1ccc2c(c1)OCCO2)NCCCN1CCOCC1, CC(=O)Nc1ccc(NC(=O)C(C)n2c3ccccc3c3nc(=O)cc(C)n32)cc1 (configuration not stated), CCN(CC)Cc1nc2sc(C)c(C)c2c(=O)[nH]1, N#CC1(C#N)C(C(=O)C23CC4CC(CC(C4)C2)C3)C12CCOCC2 (configuration not stated), CC(C)=CCC[C@]1(C)[C@@H](CC=C(C)C)C[C@@]2(CC=C(C)C)C(=O)[C@]1(C(=O)C(C)C)C(=O)C(CC=C(C)C)=C2O

activity, negative = inhibition, inactive:
C[C@H]1Cc2c(-c3ccccc3)nc3c(c2CO1)CN(S(=O)(=O)c1ccc(Cl)c2nonc12)CC3 -9.79% [at 13.5 µM]
